Hits are enriched below; roughly 19% of the tested compounds scored in any of these assays.
Pf growth 48h = inhibits P. falciparum growth in the first generation, 48 h; P. falciparum luciferase growth in erythrocytes, 48 h; Potency, µM (series often up to 28.7 µM), without a hit: top-dose activity change, negative = inhibition, most hits filed as inhibitors; 310,000 compounds, 5.9% hits; further: potency means the concentration at half of the fitted maximal effect; on the % scale 0 is the no-effect control and ±100 the full control effect
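Cell-based growth assay: transgenic P. falciparum expressing firefly luciferase, cultured in red cells within RPMI 1640 containing 0.5% w/v Albumax, 24 mM bicarbonate and gentamycin. A drop in luciferase activity indicates inhibition.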
CHX counter = counter-screen for Shiga toxin inhibitors: cycloheximide protein synthesis inhibition; cell reporter, cycloheximide protein synthesis inhibition counterscreen; max response, %; 300,000 compounds, 12% hits; in the data active means max response mostly above about 13%, no sharp cut-off; inactive means mostly below about 14%; further: read at 38.3 µM for the half of the compounds with a filed dose; 0% is about no effect
Pf growth 96h = inhibits malaria parasite growth, 96 h; 320,000 compounds, 6.9% hits; P. falciparum luciferase reporter growth, 96 h; AID 504834; Potency, µM (titrated, usually from 28.7 µM), for inactives: at the top dose activity change, negative = inhibition, actives largely listed as inhibitors; further: potency means the concentration at half of the fitted maximal effect; on the % scale 0 is the no-effect control and ±100 the full control effect
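Plates of compound plus infected erythrocytes (2% hematocrit, 0.05% parasitemia final) incubate 96 hours, 37 C, 5% CO2. Detection reagent added; reduced luminescence from the parasites' luciferase reporter flags inhibition.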
Shiga toxin inh = blocks Shiga toxin action in Vero cells | Vero cells, Shiga toxin protein synthesis inhibition reporter | inhibition, % at 38.7 µM | 290,000 compounds, 9.2% hits | AID 2315; in the data active means inhibition mostly above about 28%, no sharp cut-off; inactive means mostly below about 43%; further: 0% is about no effect
AMA1 RON2 block = AMA1-RON2 (P. falciparum) interaction inhibition; AlphaScreen AMA1-biotinylated RON2 peptide binding; Potency, µM (series often up to 58.2 µM), for the others: top-dose activity change, negative = inhibition, usual class: inhibitors; 360,000 compounds, 0.2% hits;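 further: potency means the concentration at half of the fitted maximal effect; 0% = vehicle wells and -100% = peptide control; nearly all actives have a fitted effect of over 45% in size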
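AMA1 (3D7) with his tag at 25 nM final met compounds first, then biotinylated RON2 peptide at 25 nM; detection used donor plus acceptor beads, 10 µg/mL apiece, read by AlphaScreen after 30 min at room temperature.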
SARS PLpro yeast = blocks SARS-CoV papain-like protease in a yeast assay; 330,000 compounds, 0.19% hits; Potency, µM (series often up to 32.9 µM), inactives show at the top dose activity, positive = growth rescue, actives largely listed as activators; S. cerevisiae expressing SARS-CoV PLpro, growth rescue; calls by dose curve; further: potency means the concentration at half of the fitted maximal effect; 0% is about no effect; nearly all actives have a fitted effect of over 55% in size
Active calls of the source: *; i = inactive; ? = inconclusive; / = no result shown; + = active, no number; [ ] = another dose, or the depositor's remark. Unless noted, the call rests on the fitted dose curve; in most records, active means well fitted curve in the direction sought with a large enough effect; inconclusive means small, poorly fitted or top-dose-only effect, or another doubt; inactive means no such curve, though single readings can be large; an effect the other way counts as inactive or inconclusive.

SMILES	Pf growth 48h	CHX counter	Pf growth 96h	Shiga toxin inh	AMA1 RON2 block	SARS PLpro yeast
CC1(C(=O)NS(=O)(=O)c2ccc3c(c2)CCO3)CCN1C(=O)C1(c2ccc(Cl)cc2)CCC1 (centres undefined)	/	/	/	/	10%	/
O=C(C#Cc1ccccc1)Nc1cccc(F)c1	?	60*	379%	128*	17%	-16%
CCn1cc(Br)c(C(=O)Nc2ccc(F)c(Cl)c2)n1	104%	54*	4%	73*	-2%	-8%
Cc1ccn2c(c1)nc(=S)n2C(=O)c1ccccc1	i	114*	433%	121*	0%	-26%
CCOC(=O)c1ccc(NC(=O)CCc2nc(-c3ccc(C)cc3)no2)cc1	?	12	3.7µM*	28	3%	0%
Cc1ccc(NC(=O)c2ccc3nc[nH]c3c2)nc1	23%	-5	5%	-17	1%	3%
Cc1cc(C)n2nc(-c3ccc(Cl)cc3)cc2n1	170%	43*	212%	100*	8%	-2%
CC(=O)/C(C#N)=C1\NC(=O)C(Cc2ccccc2)S1 (centres undefined)	0%	14	/	16	1%	-1%
CN(C)C(CNC(=O)c1ccc(S(=O)(=O)Nc2ccccc2F)cc1)c1ccccc1 (centres undefined)	51%	-1	-17%	-12	-5%	0%
CNC(C)C#Cc1c(-c2cc(OC)c(OC)c(OC)c2)noc1C (centres undefined)	?	1	15µM*	7	-19%	13%
Cc1c(C(=O)Nc2nccs2)oc2ccc(Br)cc12	/	/	/	/	13%	-1%
CCCCCC(CC(=O)NO)C(=O)NC(C(=O)N1CCCC1CO)C(C)C (centres undefined)	3.3µM*	/	2.9µM*	/	25%	/
CCN(CC)c1ccc2c(c1)CCCN2	10µM*	1	10µM*	-2	/	13µM*
CCNC(=S)Nc1cc(Cl)ccc1Oc1ccccc1	-19%	-2	?	-7	9%	12%
Cc1ccc(-n2nc(C(=O)c3ccccc3)n3c(=O)cc(-c4ccccc4)nc23)cc1	15%	1	30%	16	-4%	-7%
CCC1Sc2ccc(S(=O)(=O)CCC(=O)Nc3ccc(C(=O)OC)cc3)cc2NC1=O (centres undefined)	19%	16	-3%	22	-14%	?
CC(=O)NC1CC2CCCC(C1)N2C(=O)Nc1c(C)cccc1C (centres undefined)	/	/	/	/	0%	/
CC(C)c1ccc2oc(=O)cc(CN3CCCCC3)c2c1	7.4µM*	5	?	17	-5%	-1%
O=C(c1cccc(COc2ccc(Cl)cc2Cl)c1)N1CCN(c2ccccn2)CC1	194%	92*	23%	+	-8%	/
COC(=O)c1cccc(C(=O)Nc2ccc(C)cc2)n1	82%	45*	?	80*	3%	-11%
CCc1nc2ccc(C(=O)N(CC)CCN(C)C)cn2c1N(C)C(=O)c1cccc(OC)c1	/	/	/	/	-1%	/
COc1ccc(N2C(=O)c3ccc(C(=O)Nc4ccccc4O)cc3C2=O)cc1	-26%	4	189%	4	2%	-1%
CN(C)c1ccc(/C=C/C(=O)c2ccccc2O)cc1	448%	40*	0%	113	14µM*	-5%
O=C(Nc1ccccc1F)C1COc2ccccc2O1 (centres undefined)	8%	33*	?	43*	21%	4%
COc1ccc2[nH]cc(CCNC(=O)C3CC(=O)N(c4ccc(Cl)cc4)C3)c2c1 (centres undefined)	?	-2	1%	16	12%	0%
SMILES	Pf growth 48h	CHX counter	Pf growth 96h	Shiga toxin inh	AMA1 RON2 block	SARS PLpro yeast
COC(=O)CCCC(=O)N1CCC(CCC(=O)NCc2ccc(F)cc2)CC1	-19%	-1	15µM*	-4	14%	-9%
COc1cc(-c2noc(C)c2C#Cc2ccc(N)cc2)cc(OC)c1OC	0%	14*	?	12	-21%	-3%
Cc1cnc(NC(=O)Cc2cccs2)s1	94%	21*	7%	50	5%	4%
C/C(Sc1nnc(Cc2ccccc2)o1)=C(/O)c1ccccc1	15%	-2	32%	-11	0%	1%
COc1cc2[nH]c3c(Cl)ncnc3c2cc1OC	?	-2	?	-14	-4%	-4%
N#Cc1ccc(Cn2ccnc2C(=O)Nc2ccccc2)cc1	11%	20	6%	35	-22%	-2%
COc1cccc(NC(=S)N(Cc2cccc(Br)c2)CC2CCC(C(=O)O)CC2)c1 (centres undefined)	-21%	9	0%	-7	-11%	-3%
CCCOc1ccc(C(=O)Nc2cccnc2)cc1	184%	29*	21%	/	6%	-5%
CSc1ccc(/C=N/NC(=O)c2ccc(C)c(C)c2)cc1	30%	44*	-12%	52*	-2%	-2%
CCOC(=O)c1ccc(NC(=O)c2cc3ccccc3o2)cc1	?	32*	?	41*	3%	-21%
Cc1cccc(NC(=O)C(=O)NNC(=O)c2ccc(C(C)(C)C)cc2)c1	26%	8	?	-13	123%	2%
COc1cccc(-c2noc(CCC(=O)Nc3cccnc3)n2)c1	69%	25*	/	77	0%	0%
CCn1cc(C2=NOC(C(=O)O)C2)c(C)n1 (centres undefined)	12%	-2	5.9µM*	13	13%	4%
CCOC(=O)C1=C(C)NC(C)=C(C(=O)OC)C1c1cccc([N+](=O)[O-])c1 (centres undefined)	5.9µM*	-2	?	-8	-11%	6%
CO[C@@H]1CN(C)C(=O)c2cc(NC(=O)NC3CCCCC3)ccc2OC[C@@H](C)N(CC2CCOCC2)C[C@@H]1C	/	/	/	/	-1%	/
[Cl-].[Cl-].[Hg+2]	2.1µM*	/	2.4µM*	/	/	/
CCCC(=O)N/C(N)=N/c1nc(C)c2cc(C)ccc2n1	2.6µM*	-1	2.6µM*	13	4%	-1%
Cc1cc(Nc2cccc(Cl)c2)nc(NCc2ccccc2)n1	0.74µM*	-2	0.47µM*	-10	0%	?
O=C(Nc1nnc(C2CC2)o1)c1ccc(S(=O)(=O)N2CCCCC2)cc1	?	-3	17µM*	-10	40%	0%
Clc1ccc(-n2nnc(-c3cccnc3Cl)n2)cn1	114%	35*	279%	50*	0%	-2%
CCOC(=O)C1CN(S(=O)(=O)c2ccc(C)cc2)CCN1S(=O)(=O)c1ccc(C)cc1 (centres undefined)	?	-2	15µM*	37	7%	-1%
CCCCNC(=S)N/N=C/c1ccc(C#N)cc1	-28%	0	9.3µM*	21	62%	2%
CC(C)C(NS(=O)(=O)c1cccc(C(F)(F)F)c1)C(=O)O (centres undefined)	38%	-2	48%	13	-7%	0%
O=C(NC(=S)Nc1ccc2c(c1)OCCO2)c1cccc2ccccc12	50%	37*	41%	76*	25%	?
c1ccc(CNCc2ccc3c(c2)OCO3)nc1	36%	-4	?	18	38%	-23%
O=C1CCCN1CCC(=O)N1CCCC(Nc2ccc(F)c(F)c2)C1 (centres undefined)	-4%	13	?	33*	14%	-1%
NS(=O)(=O)c1ccc(CCNC(=O)CNCCc2ccccc2)cc1	0%	1	-6%	-14	40µM*	-1%
COc1ccc(OC)c(NC(=O)c2cc(-c3cc(C)ccc3O)n[nH]2)c1	?	-2	6.6µM*	36	3%	-1%

Compound activity deposited in PubChem BioAssay by National Center for Advancing Translational Sciences (NCATS).
